Records with an inconclusive call do not appear. Active and inactive are the calls of the source. Calls come from the whole dose curve; as a rule, active = well fitted curve in the direction sought with a large enough effect; inconclusive = small, poorly fitted or top-dose-only effect, or another doubt; inactive = no such curve, though single readings can be large or run the other way.
Biological target: Polyunsaturated fatty acid lipoxygenase ALOX15 (Homo sapiens) (UniProt P16050)
Assay: Counterscreen qHTS for inhibitors of human arachidonate 12S-lipoxygenase (ALOX12): ALOX15 Assay; note: 0% is about no effect
Details: purified ALOX15 enzyme activity; series mostly up to 110 µM; activity change, negative = inhibition: at the top concentration
Method in brief: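 Xylenol orange–ferric complex formation, read as the 573 nm to 405 nm absorbance ratio, tracks product from 50 uM arachidonic acid turned over for 30 min at RT. Enzyme is 40 nM ALOX15, pH 7.5 HEPES buffer, compound-preincubated 15 min.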

Chain of Polyunsaturated fatty acid lipoxygenase ALOX15 (Homo sapiens) (P16050 whole entry, looked up): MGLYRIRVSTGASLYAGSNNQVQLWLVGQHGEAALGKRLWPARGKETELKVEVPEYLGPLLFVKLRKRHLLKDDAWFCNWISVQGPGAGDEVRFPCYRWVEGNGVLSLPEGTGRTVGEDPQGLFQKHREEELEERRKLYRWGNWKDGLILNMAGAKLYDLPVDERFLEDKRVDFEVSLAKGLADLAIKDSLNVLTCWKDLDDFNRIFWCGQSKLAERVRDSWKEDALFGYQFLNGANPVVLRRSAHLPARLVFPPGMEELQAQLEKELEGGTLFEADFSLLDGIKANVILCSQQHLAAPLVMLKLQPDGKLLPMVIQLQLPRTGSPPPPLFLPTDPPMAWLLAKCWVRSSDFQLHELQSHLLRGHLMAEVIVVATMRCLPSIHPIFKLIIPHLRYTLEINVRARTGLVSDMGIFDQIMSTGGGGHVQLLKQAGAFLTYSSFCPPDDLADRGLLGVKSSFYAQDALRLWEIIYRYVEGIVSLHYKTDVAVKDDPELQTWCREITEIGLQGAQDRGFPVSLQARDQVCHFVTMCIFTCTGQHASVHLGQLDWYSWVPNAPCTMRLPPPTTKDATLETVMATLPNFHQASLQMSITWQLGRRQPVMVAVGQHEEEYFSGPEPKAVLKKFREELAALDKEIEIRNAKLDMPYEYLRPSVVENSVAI

| SMILES | activity change, negative = inhibition |
| --- | --- |
| CN1CC(=O)N(C2CCCNCC2)Cc2c1ncnc2N1CCC(C#N)CC1 (stereo not drawn) | -15.6% (inactive) |
| NCCC(=O)N1CCC2(CC1)CN(C(=O)Cc1ccc(Cl)cc1)CCO2 | -29% (inactive) |
| COc1cccc(N2C(=O)NC(=NC3CCCC3)C23CCN(CC2CC2)C3)c1 (stereo not drawn) | -4.92% (inactive) |
| O=C1Nc2ccccc2CN(CC2CC2)C12CCNCC2 | -9.42% (inactive) |
| Cc1ccc(-c2ccccc2CN)c(C)c1 | -18.6% [at 146 µM] (inactive) |
| CCOc1cccc(CN2CCC3(Cc4ccccc4CNC3=O)C2)c1 (stereo not drawn) | -23.1% (inactive) |
| O=C(c1ccc(C(F)(F)F)cc1)N1CCCC2(CC(c3ccccc3)=NO2)C1 (stereo not drawn) | 2.85% (inactive) |
| O=C1NCc2ccccc2CC12CCN(Cc1cc(O)cc(O)c1)C2 (stereo not drawn) | 7.36% [at 146 µM] (inactive) |
| Cc1cc(C)c(S(=O)(=O)c2nnn3c2nc(NCCCOC(C)C)c2ccccc23)c(C)c1 | -24% (inactive) |
| NCc1ccc(-c2cccc(C(F)(F)F)c2)cc1 | 29.9% [at 146 µM] (inactive) |
| C[S+](=O)([O-])N1Cc2ccccc2CC2(CCN(CC3CCNC3)CC2)C1 (stereo not drawn) | 6.88% (inactive) |
| CN1CC(=O)N(C2CCCNCC2)Cc2c1ncnc2N1CCCC(F)C1 (stereo not drawn) | 2.56% (inactive) |
| COc1cccc(N2C(=O)NC(=NC3CCCC3)C23CCCN(CC2CC2)C3)c1 (stereo not drawn) | -13% (inactive) |
| Cn1nc(C2CCNC2)c2c(C(=O)NC3CC3)cc(C3CC3)nc21 (stereo not drawn) | -0.11% [at 146 µM] (inactive) |
| COc1ccc(N2CC3CCC(C2)N3C(C)=O)cc1 | -12% [at 146 µM] (inactive) |
| O=C1Nc2ccccc2C12CCN(Cc1ccccc1)C2 (stereo not drawn) | -8.29% [at 146 µM] (inactive) |
| O=C(C1CCCC1)N1CC2(CCN(Cc3ccc(Cl)cc3)C2)Cc2ccccc21 (stereo not drawn) | -17.1% (inactive) |
| O=C1NCc2ccccc2CC12CCCN2Cc1cccc(OC(F)(F)F)c1 (stereo not drawn) | -23.8% (inactive) |
| Cc1ccc(-c2ccc(C=O)cc2)cc1Cl | -10.5% [at 233 µM] (inactive) |

| SMILES | activity change, negative = inhibition |
| --- | --- |
| CNC(C)c1ccc(Oc2ccccc2)cc1 (stereo not drawn) | 6.86% [at 146 µM] (inactive) |
| CN1CC(=O)N(C2CCNCC2)Cc2c(NCCc3cccc(F)c3)ncnc21 | -17.2% (inactive) |
| CN1CC(=O)N(C2CCCNC2)Cc2c1ncnc2N1CCSCC1 (stereo not drawn) | -29.8% (inactive) |
| Cn1nc(C2CCCNC2)c2c(C(=O)NCC(F)(F)F)cc(C3CC3)nc21 (stereo not drawn) | -15.3% (inactive) |
| NCC(C1CCCCC1)N1CCCC1 (stereo not drawn) | -15.9% [at 233 µM] (inactive) |
| COc1ccc(N2CC3CCC(C2)N3Cc2cccc(Cl)c2)cc1 | -20.7% (inactive) |
| O=c1[nH]c(C2CCN(Cc3ccc(-c4cccnc4)cc3)CC2)nc2ccc(F)cc12 | -8.08% (inactive) |
| O=C(c1ccccn1)N1CCn2c(nn(-c3ccc(Cl)cc3)c2=O)C1 | -10.8% (inactive) |
| CSc1ccc(-c2ccccc2C=O)cc1 | -21.2% [at 233 µM] (inactive) |
| O=C1NC(=NC2CCCC2)C2(CCN(CC3CCCCC3)CC2)N1c1cc(F)cc(F)c1 | -26% (inactive) |
| COc1ccc(N2CC3CCC(C2)N3Cc2ccc(C#N)cc2)cc1 | -3.16% [at 146 µM] (inactive) |
| CC1CCCN(c2ncnc3c2CN(C2CCCNCC2)C(=O)CN3C)C1 (stereo not drawn) | -9.24% (inactive) |
| COc1ccc(OC2CN(Cc3ccc(F)cc3)C2)cc1 | 0.696% [at 146 µM] (inactive) |
| O=C1NCc2ccccc2CC12CCCN(CCCc1ccccc1)C2 (stereo not drawn) | -29.9% [at 146 µM] (inactive) |
| CN(C)c1ccc(CN2CCn3c(nn(-c4ccc(Cl)cc4)c3=O)C2)cc1 | -13% (inactive) |
| Cc1cc(C(=O)NC2CCNCC2)c2c(C3CCNCC3)noc2n1 | 1.65% [at 146 µM] (inactive) |
| NCc1cccc(-c2ccccc2F)c1 | 18.2% [at 146 µM] (inactive) |
| O=C1NCc2ccccc2CC12CCN(Cc1ccc(O)cc1)CC2 | -10.6% [at 146 µM] (inactive) |
| CN1CC(=O)N(c2ccc(Cl)cc2)Cc2c(NCC3CC3)ncnc21 | -18.4% (inactive) |
